# Results published in ChEMBL document CHEMBL1157539, “Thousands of chemical starting points for antimalarial lead identification” (Nature, 2010).
# Experiments:
# Format in all cases: functional
# Plasmodium falciparum [1] = assay: GSK_TCMDC: Inhibition of Plasmodium falciparum 3D7 in whole red blood cells, using parasite LDH activity as an index of growth. Test compounds present at 2uM
# Plasmodium falciparum [2] = assay: GSK_TCMDC: Inhibition of Plasmodium falciparum Dd2 in whole red blood cells, using parasite LDH activity as an index of growth. Test compounds present at 2uM
# HepG2 = assay: GSK_TCMDC: Percent inhibition of human HepG2 cell line. Test compounds present at 10uM.
Structure (SMILES),Inhibition (Plasmodium falciparum [1]),Inhibition (Plasmodium falciparum [2]),Inhibition (HepG2)
O=C(Nc1cccc(CN2CCN(Cc3ccc(O)cc3)CC2)c1)c1cc2ccccc2o1.O=C(O)C(F)(F)F,81%,12%,8%
c1ccn2c(Sc3ncnc4sccc34)ncc2c1,100%,100%,0%
COc1ccc(CNC(=O)Nc2cc3cc(-c4ccc(CN5CCCC5)cc4)ccc3n3c(C)nnc23)cc1,100%,100%,100%
CCOc1ccc(C(=O)Nc2ccc(-c3nc4ccccc4[nH]3)cc2)cc1[N+](=O)[O-],100%,70%,22%
Cc1c[nH]c2ccc(/C=C/C(=O)NC3CCC(CCN4CCc5ccc(C#N)cc5CC4)CC3)cc12.Cl (centres undefined),100%,91%,9%
COc1ccc(NC(=O)/C=C/c2ccccc2Cl)cc1OCCN1CCN(c2ccncc2)CC1,100%,52%,7%
CC(=O)c1ccc(Nc2c(C(N)=O)cnc3cc(-c4c(C)noc4C)ccc23)cc1,99%,44%,0%
O=C(NCCCCN1CCC(c2ccc3c(c2OCCN2CCCC2=O)CCCC3)CC1)c1ccc(-c2ccc(C(F)(F)F)cc2)cc1,88%,1%,56%
CN1CCc2cc(CN3CC4(C)CC3CC(C)(C)C4)c(O)cc2C(c2ccccc2)C1.Cl (centres undefined),98%,88%,0%
Cc1oc(-c2cccc(Oc3ccccc3)c2)nc1CN(Cc1cnn(C)c1)C(C)C,89%,61%,22%
CCc1ccc(CN2CCC(CNC(=O)c3cc(-c4cccc(F)c4)cs3)C2)cc1.O=C(O)C(F)(F)F (centres undefined),84%,4%,23%
O=C(CCc1cccc(O)c1)NCC(NCCCNc1cc(=O)c2ccccc2[nH]1)c1cc(Br)cc(Br)c1 (centres undefined),86%,37%,0%
O=C(O)C(F)(F)F.c1cc(CNCCN2CCNCC2)cc(-c2cccc(-c3nc4ccccc4[nH]3)c2)c1,89%,1%,11%
COc1cccc(CNC(=O)c2cc(CNCc3ccccc3)ccc2-c2cccc(CNCc3ccc(-c4ccccc4)cc3)c2)c1.O=C(O)C(F)(F)F,95%,15%,22%
Cc1cc(N/N=C/c2ccccc2[N+](=O)[O-])c2ccccc2n1,100%,100%,10%
CCC(C)Oc1ccc2nc(N)nc(N)c2c1Cl (centres undefined),96%,0%,57%
CCCCNCc1ccc(-c2nc(CN(Cc3ccc(Cl)c(Cl)c3)C(=O)CN(C)C)cs2)cc1.O=C(O)C(F)(F)F,100%,51%,36%
Cn1ccc2c3c(N)nc(N)nc3ccc21,91%,17%,59%
O=C(Nc1ccc(C(F)(F)F)cc1)NC1CCN(c2ccnc3cc(Cl)ccc23)CC1.O=C(O)C(F)(F)F,100%,74%,22%
OC(CNCc1ccccc1OCc1ccccc1)c1cc(C(F)(F)F)cc(C(F)(F)F)c1 (centres undefined),100%,99%,3%
C[C@H](Cc1ccc(OCCCCOc2ccc(C[C@@H](C)NC[C@H](O)c3cccc(Cl)c3)cc2)cc1)NC[C@H](O)c1cccc(Cl)c1,100%,92%,68%
CC(=O)Nc1ccc(CN(Cc2ccc(OC(C)(C)C)cc2)Cc2ccc3c(c2)OCCO3)cc1,91%,75%,7%
NC1CCN(Cc2ccc(-c3ccc(-c4nc5cc(F)ccc5[nH]4)cc3)cc2)C1.O=C(O)C(F)(F)F (centres undefined),98%,99%,41%
CCC(=O)Nc1cc(=O)[nH]c2nc(-c3ccc(Cl)cc3)nn12,84%,62%,3%
O=C(N/C=N/c1cc([N+](=O)[O-])c(-c2ccncc2)n1-c1ccccc1)c1cccc(O)c1,100%,56%,2%
Cc1cc(SC(C)(C)C)cc2c(Cl)c(C(N)=O)cnc12,98%,98%,83%
O=C(c1ccco1)c1cn(CCOc2ccccc2)c2ccccc12,98%,10%,5%
Cc1ccc(C2(C)CC(C)(C)N(C(=O)COc3ccc4ccccc4c3)c3ccccc32)cc1 (centres undefined),100%,98%,0%
